Measurements: PubChem BioAssay AID1159580 (chemical genetic matrix, 2015)
Values joined by “and” are separate entries in the source; they are usually repeats but may differ in a detail not shown here. Equal values may be shown once. Screen size: about 5,500 compounds; about 2,000 (36%) were called active. Roughly 18% stayed inconclusive and do not appear here. No stated cut-off is given here; in the data, active means normalized growth mostly below about 0.91 (no sharp cut-off); inconclusive means no clear call, values can overlap the other calls; inactive means mostly above about 0.92. The list shows a part of the results.

Test: chemical genetic growth profiling, strain panel (AID 1159580);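 further: tested at 20 µM; growth read once vehicle control cultures reached saturation at 30 °C; 1 = growth at the plate median or of vehicle wells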
Details: S. cerevisiae deletion strains, growth OD

Measured: normalized growth

O=C(/C=C/C=C/c1ccc2c(c1)OCO2)N1CCCCC1
0.779 (active) and 0.987 (inactive): locus YJL095W, strain BCK1, stronger effect = lower value
active: locus YAL026C, strain drs2, stronger effect = lower value 0.885 | locus YBR009C, strain hhf1, stronger effect = lower value 0.907 | locus YCL011C, strain gbp2, stronger effect = lower value 0.889 | locus YCL069W, strain vba3, stronger effect = lower value 0.904 | locus YDR137W, strain rgp1, stronger effect = lower value 0.687 | locus YDR195W, strain ref2 1.23 [resistant] | locus YDR318W, strain mcm21, stronger effect = lower value 0.895 | locus YDR392W, strain spt3, stronger effect = lower value 0.599 | locus YDR502C, strain sam2, stronger effect = lower value 0.888 | locus YER015W, strain faa2, stronger effect = lower value 0.922 | locus YER155C, strain BEM2 (second series), stronger effect = lower value 0.696 | locus YGL086W, strain mad1, stronger effect = lower value 0.923 | locus YGL253W, strain hxk2, stronger effect = lower value 0.873 | locus YGR135W, strain pre9, stronger effect = lower value 0.886 | locus YGR229C, strain SMI1, stronger effect = lower value 0.732 | locus YGR252W, strain gcn5, stronger effect = lower value 0.732 | locus YHR142W, strain chs7, stronger effect = lower value 0.857 | locus YJL129C, strain trk1, stronger effect = lower value 0.855 | locus YJL164C, strain tpk1, stronger effect = lower value 0.904
inactive: locus YAL013W, strain DEP1, stronger effect = lower value 0.962 | locus YAL021C, strain ccr4, stronger effect = lower value 0.965 | locus YAL030W, strain snc1, stronger effect = lower value 0.959 | locus YBL061C, strain skt5, stronger effect = lower value 0.949 | locus YBR021W, strain FUR4, stronger effect = lower value 0.893 | locus YBR023C, strain chs3, stronger effect = lower value 0.92 | locus YBR171W, strain sec66, stronger effect = lower value 0.91 | locus YBR229C, strain ROT2, stronger effect = lower value 0.969 | locus YBR231C, strain swc5, stronger effect = lower value 0.951 | locus YBR279W, strain paf1, stronger effect = lower value 0.952 | locus YCL016C, strain dcc1, stronger effect = lower value 0.915 | locus YCL029C, strain bik1, stronger effect = lower value 0.954 | locus YCL061C, strain MRC1, stronger effect = lower value 0.943 | locus YCR088W, strain abp1, stronger effect = lower value 0.945 | locus YDL005C, strain med2, stronger effect = lower value 0.975 | locus YDL035C, strain GPR1, stronger effect = lower value 0.922 | locus YDL040C, strain nat1, stronger effect = lower value 0.966 | locus YDL074C, strain BRE1, stronger effect = lower value 0.835 | locus YDL101C, strain DUN1, stronger effect = lower value 0.969 | locus YDL134C, strain PPH21, stronger effect = lower value 0.944 | locus YDL185W, strain tfp1, stronger effect = lower value 0.94 | locus YDL192W, strain arf1, stronger effect = lower value 0.939 | locus YDR001C, strain nth1, stronger effect = lower value 0.936 | locus YDR069C, strain doa4, stronger effect = lower value 0.998 | locus YDR101C, strain arx1, stronger effect = lower value 0.931 | locus YDR150W, strain NUM1, stronger effect = lower value 0.986 | locus YDR159W, strain sac3, stronger effect = lower value 0.955 | locus YDR162C, strain NBP2, stronger effect = lower value 0.93 | locus YDR297W, strain sur2, stronger effect = lower value 0.965 | locus YDR334W, strain swr1, stronger effect = lower value 0.968 | locus YDR335W, strain msn5, stronger effect = lower value 0.96 | locus YDR388W, stronger effect = lower value 0.931 | locus YEL003W, strain gim4, stronger effect = lower value 0.94 | locus YEL037C, strain rad23, stronger effect = lower value 0.946 | locus YEL061C, strain CIN8 (second series), stronger effect = lower value 0.969 | locus YEL061C, strain CIN8, stronger effect = lower value 0.971 | locus YER016W, strain bim1, stronger effect = lower value 0.948 | locus YER110C, stronger effect = lower value 0.951 | locus YER111C, strain swi4, stronger effect = lower value 0.986 | locus YER155C, strain BEM2, stronger effect = lower value 0.963 | locus YER167W, strain BCK2, stronger effect = lower value 0.907 | locus YFR010W, strain ubp6, stronger effect = lower value 0.974 | locus YGL078C, strain dbp3, stronger effect = lower value 0.957 | locus YGL167C, strain pmr1, stronger effect = lower value 0.945 | locus YGL173C, strain kem1, stronger effect = lower value 0.926 | locus YGL227W, strain vid30, stronger effect = lower value 0.948 | locus YGL240W, strain doc1, stronger effect = lower value 0.919 | locus YGL248W, strain PDE1, stronger effect = lower value 0.938 | locus YGR078C, strain PAC10, stronger effect = lower value 0.871 | locus YHR013C, strain ard1, stronger effect = lower value 0.951 | locus YHR027C, strain rpn1, stronger effect = lower value 0.959 | locus YHR030C, strain SLT2, stronger effect = lower value 0.939 and 0.975 | locus YHR079C, strain IRE1 (second series), stronger effect = lower value 0.937 | locus YHR079C, strain IRE1, stronger effect = lower value 0.977 | locus YHR094C, strain hxt1, stronger effect = lower value 0.954 | locus YHR129C, strain ARP1, stronger effect = lower value 0.973 | locus YHR200W, strain rpn10, stronger effect = lower value 0.925 | locus YIL066C, strain RNR3, stronger effect = lower value 0.94 | locus YIL073C, strain SPO22, stronger effect = lower value 0.864 | locus YIL125W, strain kgd1, stronger effect = lower value 0.96 | locus YIR030C, strain dcg1, stronger effect = lower value 0.941 | locus YJL092W, strain hpr5, stronger effect = lower value 0.947 | locus YJL095W, strain BCK1 (second series), stronger effect = lower value 0.935 | locus YJL115W, strain asf1, stronger effect = lower value 0.984 | locus YJL134W, strain LCB3, stronger effect = lower value 0.978 | locus YJL154C, strain vps35, stronger effect = lower value 0.96 | locus YJL166W, strain qcr8, stronger effect = lower value 0.93 | locus YJL168C, strain set2, stronger effect = lower value 0.945 | locus YJL187C, strain SWE1 (second series), stronger effect = lower value 0.942 | locus YJL187C, strain SWE1, stronger effect = lower value 0.967 | locus YJR043C, strain POL32, stronger effect = lower value 0.862 | locus YJR066W, strain TOR1, stronger effect = lower value 0.955
